Rows were chosen to be rich in hits. Some 7.3% of all compounds tested hit in one or more screens of this group.
FMDV antiviral = High Throughput Screening for Foot and Mouth Disease Virus Antivirals. Potency, µM (titrated, usually from 57.9 µM), inactives show at the highest dose activity change, negative = inhibition, hits mostly inhibitors. FMDV antiviral cell-based qHTS. 410,000 compounds, 1.2% hits; calls by dose curve; tested in HEK293T cells; also: read-out not given here; potency is read from the fitted curve at half-maximal effect; nearly all actives have a fitted effect of over 45% in size
HCV inhibitor = qHTS Assay for Inhibitors of Hepatitis C Virus (HCV). Huh7.5.1 HCVcc-Cre infection, luciferase reporter, 44 h. Potency, µM (series often up to 41.8 µM), without a hit: top-dose activity change, negative = inhibition, hits mostly inhibitors. 340,000 compounds, 3.4% hits; active = well fitted inhibition curve with a large enough effect; inconclusive = small, poorly fitted or top-dose-only effect, or another doubt; inactive = no such curve, though single readings can be large or run the other way; also: potency is read from the fitted curve at half-maximal effect
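After 44 h co-culture of compound, cells and HCVcc-Cre (~0.5 moi), substrate is added for 15 min at room temperature and luciferase measured over 15 sec. Cells were seeded at 1,000/well and pre-cultured 4 h.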
Vaccinia mCherry = qHTS for Stage-Specific Inhibitors of Vaccinia Orthopoxvirus: mCherry Reporter Primary qHTS; Vaccinia virus mCherry reporter infection, fluorescence; Potency, µM (highest dose often 36.5 µM), inactives show at the top dose activity change, negative = inhibition, most hits filed as inhibitors; 310,000 compounds, 0.63% hits; calls by dose curve; tested in A549 cells; also: potency is read from the fitted curve at half-maximal effect; nearly all actives have a fitted effect of over 35% in size
HCMV inh = qHTS Assay for inhibitors of the human cytomegalovirus (HCMV); activity change, negative = inhibition, % at 57.5 µM; AID 1259415, 2018; HFF cells, HCMV-luciferase reporter, 72 h; hits give low values; 410,000 compounds, 4.5% hits; in the data active = activity change below about -60%; inconclusive = no clear call, values can overlap the other calls; inactive = above about -39%
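Cell-based, HFFs, 1000 cells/well, 16 h 37C; cpds in DMSO + HCMV-luc, MOI 1 PFU/cell; 72 h 37C; OneGlo luminescence after 5 min RT; norm. to buffer vs Salinomycin 10uM.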
VACV Venus inh = qHTS for Stage-Specific Inhibitors of Vaccinia Orthopoxvirus: Venus Reporter Primary qHTS; Vaccinia virus Venus reporter expression, fluorescence; Potency, µM (titrated, usually from 36.5 µM), for inactives: top-dose activity change, negative = inhibition, most hits filed as inhibitors; 330,000 compounds, 0.46% hits; calls by dose curve; tested in A549 cells; also: potency is read from the fitted curve at half-maximal effect; nearly all actives have a fitted effect of over 30% in size
* marks the source's active call; other numbers are inactive results; i = inactive; ? = inconclusive; nt = not tested or not shown; + = active, no number; [ ] = another dose, or the depositor's remark. % is scaled to controls: 0 for no effect and ±100 for the full control effect.

SMILES | FMDV antiviral | HCV inhibitor | Vaccinia mCherry | HCMV inh | VACV Venus inh
COc1cc2c3c(c1)C(C)=CC(C)(C)N3C(=O)C2=O | 30% | -10% | -22% | -85* | 0%
COc1cccc(NCc2cc(=O)oc3cc(C)c(C(C)C)cc23)c1 | -3% | 10µM* | nt | -26 | nt
Cc1cc(C(=O)N/N=C/c2cccc(OC(=O)c3cccc(Br)c3)c2)n[nH]1 | 23% | 4% | nt | -71* | nt
Cn1ncc2c(NCc3ccco3)ncnc21 | nt | nt | -15% | nt | -11%
COc1ccc(C(=O)Oc2ccc(N(C)S(=O)(=O)c3ccccc3)cc2)cc1[N+](=O)[O-] | 0% | -8% | -17% | -99* | -2%
CC(C)(C)C1CCc2c(sc(NC(=O)c3cc4ccccc4c(=O)o3)c2C(N)=O)C1 (stereo unspecified) | -22% | nt | -3% | 2 | 4%
O=C(NC1CCCC1)c1ccc2c(c1)N(Cc1ccc(C(F)(F)F)cc1)C(=O)c1ccccc1S2 | ? | nt | -16% | -10 | -22%
C(=N\NC1=Nc2cccc3cccc1c23)/c1ccccn1 | 9% | 2.8µM* | ? | -80* | ?
COc1ccc(C#Cc2cnc(Cl)c3cncnc23)cc1OC | nt | nt | -5% | nt | -15%
O=C(NCCNc1cc(Cl)ccc1[N+](=O)[O-])c1ccco1 | 25% | -19% | -16% | -75* | -14%
CCOC(=O)c1ccc(N2C(=O)c3n[nH]c(-c4ccco4)c3C2c2ccc(O)c(OCC)c2)cc1 (stereo unspecified) | ? | nt | -23% | -105* | -17%
COc1ccc(CCNC(=O)c2cc3c(=O)n(C)c4cc(Cl)ccc4c3s2)cc1OC | -5% | nt | 2% | -24 | 0%
Cc1nc2cc(-c3cccc(F)c3)nn2c(C)c1CCC(=O)Nc1ccccc1C(N)=O | ? | nt | 0% | -35 | -13%
CCCCCCC(=O)Nc1ccc(Cl)cn1 | 50% | 8% | nt | -15 | nt
Cc1ccc(N/C=C/C(=O)c2ccc(C)cc2)cc1 | 4% | -7% | -10% | 51 | -5%
CCOc1ccc(OCC)c(NC(=O)CCc2c(C)nc3c(c2C)c(=O)n(C)c(=O)n3C)c1 | ? | nt | -1% | -1 | 5%
O=C1N/C(=C/c2cccs2)C(=O)N1Cc1ccccc1F | 6% | 13% | -9% | 5 | -9%
CCOC(=O)c1c(CN2CCNCC2)nc2ccc(Cl)cc2c1-c1ccccc1 | -17% | ? | 10µM* | 2 | ?
Cc1ccc2nc(Nc3ccc(C)c(C)c3)c3nncn3c2c1 | 17% | 22µM* | nt | 1 | nt
Oc1c(C(Nc2nc3ccccc3s2)c2ccco2)ccc2cccnc12 (stereo unspecified) | 26% | 2.5µM* | 2.8µM* | -98* | ?
Cn1c(SCc2ccccc2)nc2ccsc2c1=O | -30% | 10µM* | i | ? | -10%
S=C1SCN(CC2CC2)CN1CC1CC1 | -22% | ? | i | -77* | -1%
CCOC(=O)c1oc2nc(CC(C)C)c3c(c2c1N)CCCC3 | 6% | 2.8µM* | ? | 14 | -25%
CC(C)CCOc1ccc(-c2c(=O)n(OCc3ccc([N+](=O)[O-])cc3)c3ccccc3[n+]2[O-])cc1 | -14% | ? | nt | -69* | nt
CCC(=O)OCCNc1cc(Sc2nc3ccccc3s2)c2nonc2c1[N+](=O)[O-] | 25µM* | -28% | nt | 69 | nt
SMILES | FMDV antiviral | HCV inhibitor | Vaccinia mCherry | HCMV inh | VACV Venus inh
CCOc1ccc(Cl)cc1CSc1n[nH]c(C)n1 | -17% | ? | -14% | -72* | -13%
COc1ccc(C(=O)NCC(=O)N=Nc2c(O)n(Cc3ccccc3)c3ccccc23)cc1OC | -15% | ? | i | ? | -2%
COCC(=O)Nc1cc(C(=O)N2CCOc3ccccc3C2)cc2nc(-c3cccnc3)n(C)c12 | 7% | nt | -3% | nt | 5%
CCCC(=O)N1CCN(c2ccc(NC(=O)c3ccc([N+](=O)[O-])o3)cc2)CC1 | -20% | ? | 10µM* | -96* | 10µM*
O=C(COC(=O)CCN1C(=O)/C(=C\C=C\c2ccccc2)SC1=S)Nc1ccc(Br)cc1 | ? | -1% | -26% | -74* | -1%
CCc1ccc(-c2cc(C(F)(F)F)n3nc(C(=O)Nc4c(C)nn(Cc5ccc(F)cc5)c4C)cc3n2)s1 | ? | 1.6µM* | nt | -37 | nt
COc1ccc(OC)c(-c2ccc(O)c(CN3CCc4c([nH]c5ccccc45)C3)c2)c1 | -11% | nt | -9% | nt | -7%
COc1ccc(NC(=S)N2C3CCC2CC(NC(=O)NC24CC5CC(CC(C5)C2)C4)C3)c(OC)c1 (stereo unspecified) | nt | -18% | i | -30 | 0%
COc1ccc(OC)c(CNC(=O)C2CCN(c3nc4ccccc4nc3C(F)(F)F)CC2)c1 | -23% | nt | 4% | 7 | -10%
COc1ccc(C2C(C#N)=C(N)Oc3c2sc2nc(C)cc(C)c32)cc1 (stereo unspecified) | 40µM* | ? | -24% | -68* | -13%
Cc1noc(C)c1COC(=O)c1cc2c(C)nn(-c3ccc(F)cc3)c2s1 | -14% | -3% | -10% | 23 | -7%
COC(=O)c1ccc(-c2nc(O)c(C)s2)cc1 | 8% | 15% | i | -65* | -8%
CCn1c(=O)n(CC)c2cc(N3CCCC3)c(NC(=O)c3ccc(C)c([N+](=O)[O-])c3)cc21 | 0% | 7.9µM* | ? | -17 | -8%
CCCc1cc(=O)[nH]c(SCC(=O)c2[nH]c(C)c(C(=O)OCC)c2C)n1 | -18% | 11µM* | -9% | 45 | 4%
COCC(=O)Nc1nc2ccccc2s1 | 28% | -11% | -14% | 151 | -16%
CC(C)OP(=O)(OC(C)C)C(Nc1cccc(C(=O)O)c1)c1ccccc1 (stereo unspecified) | 8.9µM* | 0% | -10% | -28 | -18%
CC(=O)c1cccc(NC(=O)c2oc3c(c2C)-c2nn(Cc4ccc(Cl)cc4)cc2CC3)c1 | -24% | nt | -2% | -7 | -5%
CC(=O)c1ccc(OCCCC(=O)Nc2cc(Cl)ccc2-n2cncn2)cc1 | 0% | -24% | -24% | 51 | -16%
COc1ccccc1Nc1nc2ccc(C)cc2n2cnnc12 | 18% | 6.3µM* | nt | 64 | nt
COC(=O)c1ccc(NC(=O)CCn2cccn2)cc1 | 6% | nt | -8% | 4 | -1%
COc1ccccc1NC(=O)CSc1cn(CC(=O)N2CCCC2)c2ccccc12 | -2% | nt | -6% | 1 | 0%
COc1ccc([N+](=O)[O-])cc1NCc1ccccc1C | nt | -68% | i | -33 | -18%
COc1ccc(N/C(C)=C/C(=O)c2ccccc2)cc1 | 5% | 10µM* | i | -11 | -15%

High-throughput results from PubChem.
